SMILES strings stand for the structures. Several values for one entry are separate records, joined by “and”; a condition that tells them apart may be missing. Identical values can stand only once. Results filed as inconclusive are left out. A number with no mark means an inactive call. Calls follow the shape of the dose curve; as a rule, active = well fitted inhibition curve with a large enough effect in the signal ratio, with a control signal flat (not every such curve was filed as active); inconclusive = small, poorly fitted or top-dose-only effect, or effect the other way, or a change in a side signal; inactive = no such curve, though single readings can be large or run the other way; the % refers to the signal ratio.
% is scaled to controls: 0 for no effect and ±100 for the full control effect.

Chain of Retinoic acid receptor RXR-alpha (Homo sapiens) (P19793 whole entry, looked up): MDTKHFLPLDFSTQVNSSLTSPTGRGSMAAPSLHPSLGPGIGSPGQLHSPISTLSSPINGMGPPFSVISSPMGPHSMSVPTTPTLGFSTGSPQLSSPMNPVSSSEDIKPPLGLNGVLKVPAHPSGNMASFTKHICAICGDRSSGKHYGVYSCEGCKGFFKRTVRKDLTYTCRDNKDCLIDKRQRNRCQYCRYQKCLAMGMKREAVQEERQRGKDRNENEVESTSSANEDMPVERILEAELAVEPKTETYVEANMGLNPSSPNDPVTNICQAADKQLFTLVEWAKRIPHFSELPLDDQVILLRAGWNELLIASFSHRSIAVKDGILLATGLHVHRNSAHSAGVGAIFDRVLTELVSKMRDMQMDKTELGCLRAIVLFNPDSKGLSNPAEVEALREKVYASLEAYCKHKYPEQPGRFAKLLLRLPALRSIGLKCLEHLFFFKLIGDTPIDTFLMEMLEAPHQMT

The target in the assay is Retinoic acid receptor RXR-alpha (Homo sapiens) (UniProt P19793). Put plainly: qHTS assay for small molecule antagonists of retinoid X receptor alpha signaling (AID 588546). Conditions: HEK293T RXRa-UAS-bla, beta-lactamase ratio, antagonist mode. The source says:
NIH Chemical Genomics Center [NCGC] U.S. Environmental Protection Agency [EPA] National Institutes of Environmental Health Sciences [NIEHS] National Toxicology Program [NTP] NCGC Assay Overview The Retinoid X receptor (RXR), a nuclear hormone receptor is expressed in liver, spleen, placenta, epidermis, central nervous system. These receptors are able to form homo and heterodimers with other nuclear receptors and due to this heterodimerizing ability, RXR functions as master regulators producing diverse physiological effects. Three subtypes of RXR exist; alpha, beta and gamma. Retinoid X receptor alpha (RXR-alpha) has potential roles in metabolic signaling pathways, skin alopecia, dermal cysts, cardiac development, insulin sensitization etc. Therefore screening environmental chemicals on RXR-alpha signaling can be used for the studies focused on such therapeutic applications.
NCGC Assay Protocol Summary Using a beta-lactamase reporter-gene under control of Retinoid X receptor--alpha (RXR-alpha) response element, a cell-based assay [GeneBLAzer (RXR-alpha -UAS-bla assay developed by Invitrogen] was used to measure RXR-alpha ligands signaling. GeneBLAzer RXR-alpha -UAS-bla HEK293T cells were used with assay medium containing 2% charcoal-stripped FBS. The assay was performed in clear bottom black Greiner 1536-well plates. Library compounds were measured for their ability to inhibit the reporter gene activity. Compounds were screened in a titration series in 1536-well format. The fluorescence intensity (405 nm excitation, 460/530 nm emission) was measured using an EnVision plate reader. Data was normalized relative to 9-cis-retinoic acid control (500 nM, 100%), and DMSO only wells (basal, 0%). Concentration-response titration points for each compound were fitted to the Hill equation yielding concentrations of half-maximal inhibition (IC50) and maximal response (efficacy) values. qHTS protocol for RXR-alpha beta-lactamase assay in antagonist mode [Step] [Parameter] [Value] [Description] 1. Reagent; 5 uL; 2500 cells/well 2. Incubation; 37 C for 4 hrs 3. Compounds; 23 nL; 0.59 nM to 92 uM 4. Controls (DMSO); 23 nL 5. Agonist (Stimulator); 1uL; 9-cis-retinoic acid at 500 nM and 100 nM final concentrations 6. Incubation; 37 C for 18 hrs 7. Detection reagent; 1 uL of CCF4-dye 8. Incubation; RT for 2 hrs 9. Detection; Fluorescence; Envision plate reader
A general note: qHTS replaces the single test concentration by a dilution series.
As for `CC(C)OS(C)(=O)=O`, the max response was 0.937%.

`BrCC(Br)(Br)Br`: the max response is 23.1%.

Consider `Cc1cc(N=Nc2ccccc2C)ccc1N`, for which the max response was -17.1%.

In the case of `Cc1cc(-c2ccc(N)c(C)c2)ccc1N`, the max response was -5.08% and -3.85% and -31.9%.

Regarding `Cc1cccc(C)c1N`, the max response is 17.5%.

With `Nc1ccc([N+](=O)[O-])cc1N`, the max response is -24.9% and -14.3%.

As to `Nc1ccccc1-c1ccccc1`, the max response is -19.9%.

Turning to `ClCC(Br)CBr` (stereo not given), the max response is 13.4%.

For the compound `CCCCC(=O)Cl`, the max response was -9.41%.

For `CN(C)c1ccc(N=Nc2ccccc2)cc1`, the max response is -20.4%.

In the case of `NNC(N)=S`, the max response was 9.82%.

As to `Cl/C=C/CCl`, the max response is 3.74%.

As for `N#C/C(N)=C(/N)C#N`, the max response is 2%.

Consider `CC(=O)[O-].CC(=O)[O-].CC(=O)[O-].[Cr+3]`, for which the max response was 18.8%.

As for `CCN(N=O)C(N)=O`, the max response was -5.46%.

Regarding `ClC(Cl)c1ccccc1`, the max response was 0.971%.

In the case of `Nc1ncc([N+](=O)[O-])s1`, the max response was 20%.

As to `Nc1ccc(Cc2ccc(N)c(Cl)c2)cc1Cl`, the max response was -29.3%.

Turning to `CCOC(=O)CBr`, the max response is -3.36%.

In the case of `c1ccc(C2CO2)cc1` (stereo not given), the max response is 32.3%.

For `CCCCCCCCCCCOC(=O)c1ccccc1C(=O)OCCCCCCCCCCC`, the max response is -3.34%.

In the case of `N#CC(Cl)(Cl)Cl`, the max response was 11.1%.

Turning to `O=C(O)C(Cl)(Cl)Br`, the max response is 1%.

In the case of `Cc1cc(Cl)ccc1O`, the max response was -5.53%.

Turning to `C[N+](=O)[O-]`, the max response was 4.36%.

As for `O=[N+]([O-])c1cccc(CCl)c1`, the max response was -0.788%.

For `CC12CC1(C)C(=O)N(c1cc(Cl)cc(Cl)c1)C2=O` (stereo not given), the max response was -13.5%.

Take `CC(C)[C@]12CC(=O)[C@H](C)[C@H]1C2`: the max response is 7% and 0.913%.

For `CCC(Cl)[N+](=O)[O-]` (stereo not given), the max response was -10.3%.

As for `Clc1cccc(Cl)c1`, the max response was 24.2%.

As for `O=[N+]([O-])c1ccccc1CCl`, the max response was -4.02%.

For the compound `CC(C)C#N`, the max response is 2.91%.

Turning to `N#CC(Br)Br`, the max response is 18.7%.

For `O=C(O)C(Br)Br`, the max response is 6.61%.

As to `CC(C#N)CCC#N` (stereo not given), the max response was -1.63%.

Take `Oc1ccc(Cl)c(Cl)c1`: the max response was -1%.

Consider `CN=C=O`, for which the max response is 0.777%.

As to `c1ccc2c(c1)CCNC2`, the max response is 19.2%.

As to `CN(C)c1ccc(N)cc1`, the max response was -17.1%.

Consider `CCCCOCC1CO1` (stereo not given), for which the max response is 20.3%.

(Values after PubChem BioAssay (NCATS).)
